{
  "source": "PubChem BioAssay (Tox21)",
  "note": "Values joined by “and” are separate entries in the source; they are usually repeats but may differ in a detail not shown here. Equal entries are not always repeated. Inconclusive results are not listed. Some compounds were tested as several samples or in several runs, with calls that do not always agree. Active and inactive are the calls of the source. The call rests on the fitted dose curve; in most records, active means well fitted activation curve with a large enough effect in the repeat runs; inconclusive means weak or mixed curves; inactive means flat fitted curve, though single readings scatter. On the % scale 0 is the no-effect control and ±100 the full control effect; potency means the concentration at half of the fitted maximal effect.",
  "data": [
    {"assay": "A CellTox Green Cytotoxicity Assay to monitor cytotoxicity in HEK293 cells - 40 hour (AID 1224871); further: nearly all actives have a fitted effect of over 45% in size", "conditions": "CellTox Green fluorescence; series mostly up to 76.8 µM; cytotoxicity increase: at the top concentration", "from_the_text": "National Center for Advancing Translational Sciences [NCATS]\nNIH Chemical Genomics Center [NCGC]\nU.S. Environmental Protection Agency [EPA]\nNational Institutes of Environmental Health Sciences [NIEHS]\nNational Toxicology Program [NTP]\nCell-based models are critical for drug discovery. Determining the natural cytotoxic effects resulting from test compounds is an essential research activity. A CellTox Green Cytotoxicity Assay to monitor cytotoxicity in real time of continues cell culture during 40 hours of the compound treatment was used to screen Tox21 10K library compounds in Hek293 cells. CellTox Green Cytotoxicity Assay is a nonlytic, homogeneous, biofluorescent method to measure cytotoxicity in cell culture after experimental manipulation. The assay system uses a proprietary asymmetric cyanine dye that is excluded from viable cells but preferentially stains the dead cell's DNA. […] Viable cells produce no appreciable increases in fluorescence. Therefore, the fluorescence signal produced by the binding interaction with dead cell DNA is proportional to cytotoxicity.\nThe mixture of Hek293 cell suspension and reagents were dispensed at 600cells/6 ul/well in 1536-well tissue culture treated black solid bottom plates using a Multidrop dispenser. After the assay plates were incubated at a 37 C/5% CO2 incubator for 5 hours, 23 nL of compounds dissolved in DMSO, positive and negative controls was transferred to the assay plate by a pintool work station. The plates were incubated at 37 C for 40 hours. The fluorescence intensity were measured at 0h, 8h, 16h, 24h, 32h and 40h time points using ViewLux plate reader during compound treatment.", "values": [
      {"smiles": "CO[Si](CCC1CCC2OC2C1)(OC)OC", "note": "(stereo not given)", "cytotoxicity increase": "-11.5% (inactive)"},
      {"smiles": "Oc1ccc(-c2ccc(O)cc2)cc1", "cytotoxicity increase": "0.281% (inactive)"},
      {"smiles": "NC(=O)C(=O)N/N=C/c1ccc([N+](=O)[O-])o1", "cytotoxicity increase": "-7.36% [at 35.3 µM] (inactive)"},
      {"smiles": "Clc1cccnc1", "cytotoxicity increase": "2.49% (inactive)"},
      {"smiles": "Cc1occc1SSc1ccoc1C", "Potency": "54.9 µM (active)"},
      {"smiles": "C=C(C)C(=O)OCCC[Si](Cl)(Cl)Cl", "cytotoxicity increase": "-8.48% (inactive)"},
      {"smiles": "CCCCCCOc1ccc(O)cc1", "Potency": "19.5 µM (active)"},
      {"smiles": "CCOC(/C=C(\\C)CCC=C(C)C)OCC", "cytotoxicity increase": "-6.94% (inactive)"},
      {"smiles": "SCCCCCCCCS", "cytotoxicity increase": "4.94% (inactive)"},
      {"smiles": "COc1ccc2sc(C(=O)Nc3nnn[nH]3)c(OC(C)C)c2c1", "cytotoxicity increase": "1.18% (inactive)"},
      {"smiles": "C=CC(C)C#N", "note": "(stereo not given)", "cytotoxicity increase": "-11.6% (inactive)"},
      {"smiles": "Cc1oc(-c2ccccc2)nc1CCOc1ccc(C[C@H](Nc2ccccc2C(=O)c2ccccc2)C(=O)O)cc1", "cytotoxicity increase": "13% (inactive)"},
      {"smiles": "CC(C)(C)CC(C)(C)c1ccccc1O", "Potency": "39.1 µM (active)"},
      {"smiles": "CCc1c(C(=O)O)c(=O)cnn1-c1ccc(Cl)cc1", "cytotoxicity increase": "-7.26% (inactive)"},
      {"smiles": "CC(C)c1cccc(C(C)C)c1N1C(=O)c2ccc(O)cc2C1=O", "Potency": "49 µM (active)"},
      {"smiles": "Nc1ccc2cc3ccc(N)cc3nc2c1", "Potency": "43.6 µM (active) and 21.3 µM (active)"},
      {"smiles": "C[C@@H]1CC[C@H]2C(C)(C)[C@H]3C[C@@]12CC[C@@]3(C)O", "Potency": "38.8 µM (active)"},
      {"smiles": "CC(=O)Oc1ccc(C2(c3ccc(OC(C)=O)cc3)Oc3ccccc3NC2=O)cc1", "cytotoxicity increase": "-3.58% [at 35.3 µM] (inactive)"},
      {"smiles": "CCCCCCCCCCCC(=O)N(CC)CC", "cytotoxicity increase": "1.16% (inactive)"},
      {"smiles": "CC(=O)OC(OC(C)=O)c1ccc([N+](=O)[O-])o1", "Potency": "49.8 µM (active)"},
      {"smiles": "CC(C)(C)c1cc(CCC(=O)NCCCCCCNC(=O)CCc2cc(C(C)(C)C)c(O)c(C(C)(C)C)c2)cc(C(C)(C)C)c1O", "cytotoxicity increase": "-4.15% (inactive)"},
      {"smiles": "C=CC(=O)OCCN(CC)CC", "cytotoxicity increase": "-10.6% (inactive)"},
      {"smiles": "CC(O)C#CC(C)O", "note": "(stereo not given)", "Potency": "54.4 µM (active)"},
      {"smiles": "C[n+]1c2cc(N)ccc2cc2ccc(N)cc21", "note": "(tested in a mixture with another compound)", "Potency": "23.9 µM (active)"},
      {"smiles": "CCOCN(C(=O)CS(=O)(=O)O)c1c(C)cccc1CC", "cytotoxicity increase": "-17.3% (inactive)"},
      {"smiles": "Cc1ccc(CCn2c3c(c4cc(Cl)ccc42)CN(C)CC3)cn1", "cytotoxicity increase": "5.54% [at 35.3 µM] (inactive)"},
      {"smiles": "c1cc2c3c(c1)ccc1cccc(c13)C2", "Potency": "50 µM (active)"},
      {"smiles": "Cc1cccc(Br)c1", "cytotoxicity increase": "4.31% (inactive)"},
      {"smiles": "CO[C@H]1C=CO[C@@]2(C)Oc3c(C)c(O)c4c(O)c(cc(O)c4c3C2=O)NC(=O)/C(C)=C\\C=C/[C@H](C)[C@H](O)[C@@H](C)[C@@H](O)[C@@H](C)[C@H](OC(C)=O)[C@@H]1C", "cytotoxicity increase": "-30.9% (inactive)"},
      {"smiles": "CCCSS/C(CCO)=C(\\C)N(C=O)Cc1cnc(C)nc1N", "cytotoxicity increase": "6.77% [at 35.3 µM] (inactive)"},
      {"smiles": "CCCCCCCC(=O)OCC", "cytotoxicity increase": "9.05% (inactive)"},
      {"smiles": "O=S(=O)(O)c1cc(S(=O)(=O)O)c2ccc3c(S(=O)(=O)O)cc(S(=O)(=O)O)c4ccc1c2c43", "cytotoxicity increase": "-6.93% [at 15.8 µM] (inactive)"},
      {"smiles": "CCCCCCCOC(=O)c1ccc(O)cc1", "Potency": "inactive and 24.5 µM (active)"},
      {"smiles": "CC(=O)OC1CCCCC1", "cytotoxicity increase": "-11% (inactive)"},
      {"smiles": "O=Nc1ccc(NO)cc1", "cytotoxicity increase": "1.1% (inactive)"},
      {"smiles": "CCCCCCCCCCCCCCNCCO", "Potency": "19 µM (active)"},
      {"smiles": "COC(=O)NCCC[Si](OC)(OC)OC", "cytotoxicity increase": "-1.35% (inactive)"},
      {"smiles": "COC(=O)CC(C)CCC=C(C)C", "note": "(stereo not given)", "cytotoxicity increase": "1.8% (inactive)"},
      {"smiles": "C=C/C=C/C=C/CCCCC", "cytotoxicity increase": "10.9% [at 15.8 µM] (inactive)"},
      {"smiles": "ClC/C=C\\CCl", "cytotoxicity increase": "-5.39% (inactive)"}
    ]}
  ]
}
